# Reference: PubChem BioAssay
# Results filed as inconclusive are left out. Activity calls are given as the source filed them.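 The calls were made as follows, unless noted: active = normalized viability below 100% at a tested concentration; inactive = the rest.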
# Assays:
# [1] = growth inhibition of DIPG glioma cells, dose response, cell-based, SU-DIPG-XVII, MIPE5.0, CellTiter-Glo, qHTS (AID 1347060; cut-off not given, nearly all actives have AC50 up to about 26 µM;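 as to AC50: cells exposed to compound for 48 hours before viability readout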); conditions: SU-DIPG-XVII viability, CellTiter-Glo ATP luminescence
# [2] = viability loss in pontine glioma line – cell-based, SU-DIPG-XXV, MIPE5.0, CellTiter-Glo, qHTS, dose response (AID 1347065; cut-off not given, nearly all actives have AC50 up to about 26 µM;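 also: cells exposed to compound for 48 hours before ATP readout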); conditions: CellTiter-Glo ATP luminescence
# [3] = SU-DIPG-XXV glioma cell viability, MIPE5.0 library, qHTS (AID 1347068; cut-off not given, nearly all actives have IC50 up to about 30 µM)
# [4] = sensitizers of A549 cells to miR-34 induction, primary screen, imaging, A549 dox-inducible miR-34, nuclei and caspase counts (AID 1347080;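 active = compounds whose cell count with miR-34 switched on is under 0.7 times the count with it off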); conditions: A549 miR-34 inducible, Hoechst nuclei count, 48 h
# [5] = survival rescue of mitochondrial mutant cells in low glucose, primary screen, MELAS cybrids, Rieske KO mouse fibroblasts, CellTiter-Glo (AID 1508586;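 active = mean z-score across replicates of 1.96 or higher in either the MELAS or the Rieske mutant cell line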;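 also: z relative to plate mean and SD of compound and empty wells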)
# [6] = ovarian cancer cell viability with rucaparib, profiling panel, oncology-focused library, rucaparib conditional (AID 1508598); conditions: patient-derived ovarian cancer cells, CellTiter-Glo viability, 144 h, stronger effect = lower value
# [7] = LFS_MB_P medulloblastoma growth inhibition, cell-based, chromothripsis tumors, cisplatin or BGB combos (AID 1671449; in the data active = inhibition above about 80%;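 also: cells exposed for 96 hours; 0% = vehicle DMSO and 100% = killing by high DMSO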); conditions: LFS_MB_P medulloblastoma cells
# [8] = HDN33 neuroblastoma growth inhibition, cell-based, chromothripsis tumors, cisplatin or BGB combos (AID 1671450; in the data active = inhibition above about 80%;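 also: cells exposed to compound for four days; 0% = vehicle DMSO and 100% = cell killing by high DMSO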); conditions: HDN33 neuroblastoma cells, stronger effect = higher value
# [9] = ICB984 medulloblastoma cell growth inhibition, synergistic combos for chromothripsis tumors, cisplatin or BGB combos (AID 1671451; call rule not given here;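 also: cells exposed for 96 hours before readout; 0% = vehicle DMSO and 100% = killing by high DMSO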); conditions: ICB984 medulloblastoma cells, drug combinations, stronger effect = higher value
# [10] = LFS_MB_1R medulloblastoma cell growth inhibition, synergistic combos for chromothripsis tumors, cisplatin or BGB combos (AID 1671452; in the data active = inhibition above about 80%;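 also: cells exposed for 96 hours before readout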); conditions: LFS_MB_1R medulloblastoma cells, stronger effect = higher value
# [11] = HTB85 osteosarcoma cell growth inhibition, synergistic combos for chromothripsis tumors, BGB or cisplatin IC20 combos (AID 1671453; in the data active = inhibition above about 80%;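 also: cells exposed for 96 hours before readout; 0% = vehicle DMSO and 100% = high DMSO killing control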); conditions: HTB85 osteosarcoma cells, drug combinations, stronger effect = higher value
# [12] = CRL2098 osteosarcoma cell growth inhibition, synergistic combos for chromothripsis tumors, BGB or cisplatin IC20 combos (AID 1671454; in the data active = inhibition above about 80%;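 also: cells exposed for 96 h before readout; 0% = vehicle DMSO and 100% = killing by high DMSO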); conditions: CRL2098 osteosarcoma cells, drug combinations, stronger effect = higher value
# [13] = HD-MB03 medulloblastoma cell growth inhibition, synergistic combos for chromothripsis tumors, BGB or cisplatin IC20 combos (AID 1671455; in the data active = inhibition above about 83%;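 also: 0% = vehicle DMSO and 100% = high DMSO as cytotoxic control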); conditions: HD-MB03 medulloblastoma cells, stronger effect = higher value
# [14] = UWB1.289 ovarian carcinoma cell growth inhibition, synergistic combos for chromothripsis tumors, BGB or cisplatin combos (AID 1671456; in the data active = inhibition above about 80%;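 also: cells exposed to compound for four days; 0% = vehicle DMSO and 100% = killing by high DMSO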); conditions: UWB1.289 ovarian carcinoma cells, stronger effect = higher value
# [15] = LFS_MB_2R medulloblastoma cell growth inhibition, synergistic combos for chromothripsis tumors, cisplatin combos (AID 1671457; in the data active = inhibition above about 80%;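 also: cells exposed to compound for four days before readout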); conditions: LFS_MB_2R medulloblastoma cells, stronger effect = higher value
# [16] = MDA-MB-436 breast carcinoma cell growth inhibition, synergistic combos for chromothripsis tumors, BGB or cisplatin combos (AID 1671458; call rule not given here;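 also: cells exposed for 96 hours; 0% = vehicle DMSO and 100% = killing by high DMSO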); conditions: MDA-MB-436 breast carcinoma growth inhibition, drug combinations, stronger effect = higher value
# [17] = UWB1.289_BRCA1 ovarian cancer growth, cell-based, BGB or cisplatin combinations (AID 1671459; in the data active = inhibition above about 80%); conditions: UWB1.289 BRCA1 ovarian carcinoma, drug combinations, stronger effect = higher value
# [18] = human astrocyte viability loss, single and combined drugs, cytotoxicity control for chromothriptic childhood tumor combination screen, cell-based, BGB or cisplatin IC20 combos (AID 1671460; in the data active = inhibition above about 80%;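 also: cells exposed to compounds for 96 hours before viability readout; 0% = vehicle and 100% = killing control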); conditions: Human astrocytes, drug combinations, stronger effect = higher value
# [19] = growth inhibition of BT084 medulloblastoma cells, cell-based, ICGC_MB145, cisplatin and BGB IC40 combos (AID 1671461; in the data active = inhibition above about 80%;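 also: cells exposed to drugs for 96 hours; 0% = vehicle DMSO and 100% = high DMSO full killing control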); conditions: drug combinations, stronger effect = higher value
# [20] = growth inhibition of RCMB18 medulloblastoma cells, cell-based, cisplatin and BGB IC40 combos (AID 1671462; in the data active = inhibition above about 80%;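 also: cells exposed to compound for four days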); conditions: stronger effect = higher value
# [21] = growth inhibition of CRL1545 osteosarcoma cells, cell-based, cisplatin and BGB IC20 combos (AID 1671464; in the data active = inhibition above about 80%;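 also: cells exposed to compound for 96 hours before readout; 0% = vehicle DMSO and 100% = high DMSO killing control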); conditions: stronger effect = higher value
# [22] = JHH-DIPG-1 glioma cell viability, MIPE5.0 library, CellTiter-Glo luminescence, qHTS (AID 1347067; cut-off not given, nearly all actives have AC50 up to about 26 µM;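 also: cells exposed to compound for 48 hours before readout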); conditions: JHH-DIPG-1 glioma viability, CellTiter-Glo ATP luminescence
# [23] = measured here: combination with BGB IC40, at 0.05 µM
# [24] = measured here: with BGB IC20 combination, at 0.5 µM
# [25] = measured here: with cisplatin IC20 combination, at 0.5 µM
# [26] = measured here: combination with cisplatin, at 0.5 µM
# [27] = measured here: combination with cisplatin, at 5 µM
smiles,measurement,setting,value
COc1ccc(-n2c(SCCCN3C(=O)c4cccc5cccc(c45)C3=O)nnc2-c2ccncc2)cc1,outcome,[1],inactive
same,outcome,[2],inactive
same,outcome,[3],inactive
same,fold change,"[4]; stronger effect = lower value, cell number ratio, induced over uninduced",0.884 (inactive)
same,fold change,[4]; measured here: relative caspase fold change +Dox/-Dox,0.42
same,cell count,"[4]; measured here: total cells with miR-34 induction, stronger effect = lower value",6580
same,cell count,[4]; measured here: total cells without miR-34 induction,7440
same,z-score,"[5]; MELAS cybrid survival, CellTiter-Glo 48 h, stronger effect = higher value",-0.376 (inactive)
same,z-score,"[5]; Rieske KO mouse fibroblast survival, CellTiter-Glo 72 h",1.13
same,viability,"[6]; at 0.000305 µM, OCI-C5x cells, with rucaparib 10 µM, 100% = cells with rucaparib alone",118% (inactive)
same,viability,"[6]; at 0.000305 µM, OCI-C5x cells, without rucaparib",116% (inactive)
same,viability,"[6]; at 0.000305 µM, OCI-P5x cells, with rucaparib 20 µM, 100% = cells with rucaparib alone",101% (inactive)
same,viability,"[6]; at 0.000305 µM, OCI-P5x cells, without rucaparib",100% (inactive)
same,viability,"[6]; at 0.00122 µM, OCI-C5x cells, with rucaparib 10 µM, 100% = cells with rucaparib alone",120% (inactive)
same,viability,"[6]; at 0.00122 µM, OCI-C5x cells, without rucaparib",121% (inactive)
same,viability,"[6]; at 0.00122 µM, OCI-P5x cells, with rucaparib 20 µM, 100% = cells with rucaparib alone",101% (inactive)
same,viability,"[6]; at 0.00122 µM, OCI-P5x cells, without rucaparib",99.9% (active)
same,viability,"[6]; at 0.00488 µM, OCI-C5x cells, with rucaparib 10 µM, 100% = cells with rucaparib alone",117% (inactive)
same,viability,"[6]; at 0.00488 µM, OCI-C5x cells, without rucaparib",117% (inactive)
same,viability,"[6]; at 0.00488 µM, OCI-P5x cells, with rucaparib 20 µM, 100% = cells with rucaparib alone",94.7% (active)
same,viability,"[6]; at 0.00488 µM, OCI-P5x cells, without rucaparib",104% (inactive)
same,viability,"[6]; at 0.0195 µM, OCI-C5x cells, with rucaparib 10 µM, 100% = cells with rucaparib alone",125% (inactive)
same,viability,"[6]; at 0.0195 µM, OCI-C5x cells, without rucaparib",121% (inactive)
same,viability,"[6]; at 0.0195 µM, OCI-P5x cells, with rucaparib 20 µM, 100% = cells with rucaparib alone",102% (inactive)
same,viability,"[6]; at 0.0195 µM, OCI-P5x cells, without rucaparib",101% (inactive)
same,viability,"[6]; at 0.0781 µM, OCI-C5x cells, with rucaparib 10 µM, 100% = cells with rucaparib alone",125% (inactive)
same,viability,"[6]; at 0.0781 µM, OCI-C5x cells, without rucaparib",118% (inactive)
same,viability,"[6]; at 0.0781 µM, OCI-P5x cells, with rucaparib 20 µM, 100% = cells with rucaparib alone",95.3% (active)
same,viability,"[6]; at 0.0781 µM, OCI-P5x cells, without rucaparib",98.1% (active)
same,viability,"[6]; at 0.313 µM, OCI-C5x cells, with rucaparib 10 µM, 100% = cells with rucaparib alone",138% (inactive)
same,viability,"[6]; at 0.313 µM, OCI-C5x cells, without rucaparib",130% (inactive)
same,viability,"[6]; at 0.313 µM, OCI-P5x cells, with rucaparib 20 µM, 100% = cells with rucaparib alone",95.5% (active)
same,viability,"[6]; at 0.313 µM, OCI-P5x cells, without rucaparib",77.9% (active)
same,viability,"[6]; at 1.25 µM, OCI-C5x cells, with rucaparib 10 µM, 100% = cells with rucaparib alone",129% (inactive)
same,viability,"[6]; at 1.25 µM, OCI-C5x cells, without rucaparib",128% (inactive)
same,viability,"[6]; at 1.25 µM, OCI-P5x cells, with rucaparib 20 µM, 100% = cells with rucaparib alone",89.8% (active)
same,viability,"[6]; at 1.25 µM, OCI-P5x cells, without rucaparib",77.7% (active)
same,viability,"[6]; at 5 µM, OCI-C5x cells, with rucaparib 10 µM, 100% = cells with rucaparib alone",113% (inactive)
same,viability,"[6]; at 5 µM, OCI-C5x cells, without rucaparib",123% (inactive)
same,viability,"[6]; at 5 µM, OCI-P5x cells, with rucaparib 20 µM, 100% = cells with rucaparib alone",98.5% (active)
same,viability,"[6]; at 5 µM, OCI-P5x cells, without rucaparib",86.5% (active)
same,inhibition,"[7]; at 0.5 µM, stronger effect = higher value",9.82% (inactive)
same,inhibition,"[7]; measured here: combination with BGB IC20, at 0.005 µM",9.58%
same,inhibition,"[7]; measured here: combination with BGB IC40, at 0.005 µM",-35.2%
same,inhibition,[7]; [23],-11%
same,inhibition,"[7]; measured here: combination with cisplatin, at 0.5 µM, stronger effect = higher value",82.2%
same,inhibition,"[7]; measured here: combination with cisplatin, at 5 µM, stronger effect = higher value",-43.7%
same,inhibition,"[8]; BGB combo, at 5 µM",-3.81%
same,inhibition,[8]; at 0.5 µM,4% (inactive)
same,inhibition,"[8]; cisplatin combo, at 5 µM",14.9%
same,inhibition,[8]; [24],-3.11%
same,inhibition,[8]; [25],10.7%
same,inhibition,"[8]; single agent, at 5 µM",26.4%
same,inhibition,"[9]; BGB IC20 combo, at 0.005 µM",-14.7%
same,inhibition,"[9]; BGB IC40 combo, at 0.005 µM",-33.9%
same,inhibition,"[9]; BGB IC40 combo, at 0.05 µM",-28.6%
same,inhibition,[9]; at 0.5 µM,-17.9% (inactive)
same,inhibition,"[9]; cisplatin combo, at 0.05 µM",-33.7%
same,inhibition,"[9]; cisplatin combo, at 0.5 µM",-25.4%
same,inhibition,"[9]; cisplatin combo, at 5 µM",-32.6%
same,inhibition,"[9]; measured here: 5 uM single agent, at 5 µM",-15.5%
same,inhibition,[10]; at 0.5 µM,-13.2% (inactive)
same,inhibition,[10]; [23],-35.9%
same,inhibition,[10]; [26],-19.9%
same,inhibition,[10]; [27],-31.3%
same,inhibition,[11]; at 0.5 µM,-0.55% (inactive)
same,inhibition,"[11]; measured here: with BGB IC20, at 0.5 µM",6.74%
same,inhibition,"[11]; measured here: with BGB IC20, at 5 µM",0.541%
same,inhibition,"[11]; measured here: with cisplatin IC20, at 0.5 µM",-17.9%
same,inhibition,"[11]; measured here: with cisplatin IC20, at 5 µM",-0.549%
same,inhibition,"[11]; single agent, at 5 µM",19.7%
same,inhibition,[12]; at 0.5 µM,-27.6% (inactive)
same,inhibition,"[12]; measured here: combination with BGB at IC20, at 0.5 µM",-23.3%
same,inhibition,"[12]; measured here: combination with cisplatin at IC20, at 0.5 µM",-22.2%
same,inhibition,[13]; at 0.5 µM,-0.19% (inactive)
same,inhibition,"[13]; measured here: combo with BGB at IC20, at 0.5 µM",-1.2%
same,inhibition,"[13]; measured here: combo with cisplatin at IC20, at 0.5 µM",6.56%
same,inhibition,[14]; at 0.5 µM,1.01% (inactive)
same,inhibition,"[14]; measured here: inhibition with BGB combination, at 0.05 µM",-4.64%
same,inhibition,"[14]; measured here: inhibition with cisplatin combination, at 0.05 µM",-4.19%
same,inhibition,[15]; at 0.5 µM,-15% (inactive)
same,inhibition,[15]; [26],-8.95%
same,inhibition,[15]; [27],-20.5%
same,inhibition,[16]; at 0.5 µM,-5.31% (inactive)
same,inhibition,"[16]; measured here: BGB combination, at 0.5 µM",-12%
same,inhibition,"[16]; measured here: BGB combination, at 5 µM",-10.9%
same,inhibition,"[16]; measured here: cisplatin combination, at 0.5 µM",-2.01%
same,inhibition,"[16]; measured here: cisplatin combination, at 5 µM",-2.78%
same,inhibition,"[17]; BGB combination, concentration series, at 5 µM",7.08%
same,inhibition,[17]; at 0.5 µM,1.18% (inactive)
same,inhibition,"[17]; cisplatin combination, concentration series, at 5 µM",13.2%
same,inhibition,[18]; at 0.5 µM,16% (inactive)
same,inhibition,"[18]; measured here: combo with BGB IC20, at 0.5 µM",24.6%
same,inhibition,"[18]; measured here: combo with cisplatin IC20, at 0.5 µM",15.9%
same,inhibition,[19]; at 0.5 µM,3.66% (inactive)
same,inhibition,"[19]; cisplatin combination, at 0.5 µM",8.14%
same,inhibition,"[19]; cisplatin combination, at 5 µM",-2.96%
same,inhibition,"[19]; measured here: BGB IC40 combination 0.05 uM, at 0.05 µM",15.7%
same,inhibition,"[19]; single agent, at 5 µM",-22%
same,inhibition,[20]; at 0.5 µM,-7.05% (inactive)
same,inhibition,"[20]; cisplatin combo, at 5 µM",17.7%
same,inhibition,"[20]; measured here: BGB IC40 combination, at 0.05 µM",-27.1%
same,inhibition,[20]; [26],26.9%
same,inhibition,"[20]; single agent, at 5 µM",-22.4%
same,inhibition,[21]; at 0.5 µM,-5.28% (inactive)
same,inhibition,[21]; [24],-6.44%
same,inhibition,[21]; [25],-4.7%
same,inhibition,"[21]; single agent, at 0.05 µM",-13.5%
same,inhibition,"[21]; single agent, at 5 µM",7.92%
NC(=O)C1=C(O)[C@@]2(O)C(=O)C3=C(O)c4c(O)cccc4C[C@H]3C[C@H]2CC1=O,AC50,[1],18.6 µM (active)
same,AC50,[22],14.8 µM (active)
same,outcome,[3],inactive
